Data: paper PMC4336329 (PLoS ONE, 2015)
Among all 310,000 compounds or so, about 2,200 (0.71%) showed an effect of 50% or more. Effects have a minus sign here. Shown is part of a subset that was picked to be rich in strong results.

Molecular target: human ether-à-go-go-related gene (hERG) potassium channel (human, UniProt Q12809)
Test: primary screen, population patch clamp on CHO cells stably expressing hERG; higher = less effect of the substance

human ether-à-go-go-related gene (hERG) potassium channel, sequence (Q12809 whole entry, looked up): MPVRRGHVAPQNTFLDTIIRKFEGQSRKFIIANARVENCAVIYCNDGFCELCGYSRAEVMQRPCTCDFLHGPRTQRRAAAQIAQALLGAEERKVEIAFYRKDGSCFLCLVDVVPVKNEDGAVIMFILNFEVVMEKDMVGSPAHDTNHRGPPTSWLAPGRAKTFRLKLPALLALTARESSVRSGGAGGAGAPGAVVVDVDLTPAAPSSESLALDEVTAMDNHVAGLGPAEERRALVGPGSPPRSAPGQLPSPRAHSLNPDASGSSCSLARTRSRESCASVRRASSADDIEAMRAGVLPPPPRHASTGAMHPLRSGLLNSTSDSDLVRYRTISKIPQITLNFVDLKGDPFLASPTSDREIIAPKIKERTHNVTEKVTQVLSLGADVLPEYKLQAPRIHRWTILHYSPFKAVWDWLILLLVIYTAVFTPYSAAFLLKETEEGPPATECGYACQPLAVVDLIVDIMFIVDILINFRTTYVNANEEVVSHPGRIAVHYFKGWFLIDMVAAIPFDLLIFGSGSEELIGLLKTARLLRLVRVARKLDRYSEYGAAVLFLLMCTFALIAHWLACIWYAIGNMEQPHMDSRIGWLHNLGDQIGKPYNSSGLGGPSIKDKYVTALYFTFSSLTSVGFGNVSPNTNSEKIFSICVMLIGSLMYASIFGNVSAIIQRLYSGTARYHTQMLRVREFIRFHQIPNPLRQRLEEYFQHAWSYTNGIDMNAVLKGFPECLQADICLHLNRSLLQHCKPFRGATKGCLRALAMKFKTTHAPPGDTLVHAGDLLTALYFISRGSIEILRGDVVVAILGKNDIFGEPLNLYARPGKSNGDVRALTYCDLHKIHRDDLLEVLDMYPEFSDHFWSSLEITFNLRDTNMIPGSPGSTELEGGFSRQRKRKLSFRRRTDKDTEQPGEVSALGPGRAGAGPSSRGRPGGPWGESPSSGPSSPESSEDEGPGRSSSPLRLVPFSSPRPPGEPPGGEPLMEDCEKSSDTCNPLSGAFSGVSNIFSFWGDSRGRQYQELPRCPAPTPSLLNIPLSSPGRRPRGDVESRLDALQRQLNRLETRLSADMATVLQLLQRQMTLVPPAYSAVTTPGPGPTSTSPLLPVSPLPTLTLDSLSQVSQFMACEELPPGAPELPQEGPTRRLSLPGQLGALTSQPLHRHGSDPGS

| Compound | hERG current change (%, negative = inhibition) at 1uM [%] |
| --- | --- |
| CCCCNCC(O)(c1ccc(Cl)cc1)c1ccc(Cl)cc1 | -5.39 |
| Cc1ccc(S(=O)(=O)N2CCN(C(=O)c3nn(C(C)C)c(=O)c4ccccc34)CC2)cc1C | 5.96 |
| CC1(C)Cc2cccc(OCC(=O)N3CCN(c4ccc([N+](=O)[O-])cc4)CC3)c2O1 | -51.8 |
| CN(C)c1ccc(/C=C(\NC(=O)c2ccccc2)C(=O)NCc2cccnc2)cc1 | -0.749 |
| CCOC(=O)c1ccc(NC(=S)N(CCCN2CCCC(C)C2)Cc2ccco2)cc1 (stereo not drawn) | -42.8 |
| O=C(Nc1ccc2c(c1)OCO2)C1CCN(C(=O)c2ccc(Br)cc2)CC1 | -42.3 |
| O=C(COC(=O)Cc1cccc(C(F)(F)F)c1)NC1CC1 | 10.7 |
| O=Cc1cc([N+](=O)[O-])ccc1N1CCN(Cc2ccc3c(c2)OCO3)CC1 | -66.7 |
| Cc1cccc2sc(N(CCCN(C)C)C(=O)COc3ccc(Cl)cc3)nc12.Cl | -6.98 |
| CCOC(=O)c1c(N)sc2c1CCCC2 | 15.1 |
| O=C(NNC(=S)Nc1ccccc1)c1ccc(O)cc1 | 15.2 |
| N#Cc1c(-c2ccccc2)cc(-c2ccc3c(c2)OCO3)[nH]c1=O | 11 |
| COCCCNC(=S)N1CCN(c2ccc([N+](=O)[O-])cc2)CC1 | -64.8 |
| COc1ccc(C(=O)NCCc2ccc(C)cc2)cc1OC1CCN(C(C)=O)CC1 | 9.4 |
| Cc1ccccc1-c1nc(CN2CCC(C(=O)NCCC3=CCCCC3)CC2)c(C)o1 | -32 |
| Cc1ccccc1-c1nc2ccc(Cl)cc2c(=O)n1O | 15.4 |
| CCN(CC)C(=O)CSc1nc2c(sc(=S)n2CC)c(=O)n1-c1ccccc1 | -13.3 |

| Compound | hERG current change (%, negative = inhibition) at 1uM [%] |
| --- | --- |
| CN1CCN(CC(O)COC(c2ccc(Cl)cc2)c2ccc(Cl)cc2)CC1.Cl (stereo not drawn) | -47.8 |
| Cc1ccccc1OCCC(=O)Nc1ccccc1C(=O)N1CCCCC1 | 10.9 |
| CCOC(=O)c1cnc(SC2CC(=O)N(c3cccc(OC)c3)C2=O)nc1N (stereo not drawn) | 11.3 |
| CCC(CC)C(=O)NCCc1ccc(F)cc1 | 10.2 |
| Cc1ccccc1OCCN1CCC(Cc2ccccc2)CC1.O=C(O)C(=O)O | -10 |
| COc1cc(OC)cc(C(C)=O)c1 | 14.7 |
| CC(=O)c1ccc(S(=O)(=O)N2CCCC(N(C)CCc3ccccc3)C2)cc1 (stereo not drawn) | -78.7 |
| Cc1cc(OCc2cccc(S(=O)(=O)N3CCOCC3)c2)ccc1Cl | 4.05 |
| C/C=C(\C)CN1CCC(Oc2cc(C(=O)NC3CC3)ccc2OC)CC1 | -59.9 |
| COc1ccc(CC2(CO)CCN(Cc3cnn(-c4ccccc4)c3)CC2)cc1 | -57.2 |
| CCN1CCN(CCCNC(=O)CCC(=O)N2CC(C)Oc3ccc(C)cc32)CC1 (stereo not drawn) | 6.55 |
| COc1cc(Cl)cc(/C=C/c2ccc3ccccc3n2)c1OC(C)=O | 16.6 |
| Cc1cc(C)nc(-n2nc(C)cc2NC(=O)c2cccc(S(=O)(=O)N(C)C)c2)n1 | 8.89 |
| COc1cccc(Nc2nnc(Cc3cccnc3)c3ccccc23)c1 | -83.2 |
| O=C(NCc1ccco1)/C(=C/c1ccc([N+](=O)[O-])cc1)NC(=O)c1ccco1 | -50.4 |
| CCN(CC)CCCN(C(=O)c1ccco1)c1nc(-c2ccc(Cl)cc2)cs1.Cl | -25.5 |
